Results taken from the supplement of paper PMC10849652.
About 7,900 targets were measured; listed, in parts, are those with a hit and a random draw of the rest. About 0.6% of all pairs of compound and target were hits.

What follows are targets tested with CON(C)C(=O)N1N=C(c2cc(F)ccc2F)S[C@@]1(CCCN)c1ccccc1 [filanesib] (assay: log2 fold change, soluble protein after heating vs DMSO (PISA); higher = thermal stabilisation; K562 cells, 10 uM, 30 min; active = over 0.2 and 3.5 SD of the protein, either way, in both replicates (recomputed)).
Summary of the method: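 Thermal stability values are relative to control samples and come from duplicates. They are expressed as log2 fold changes. For measurement, K562 cells (2×10^6 cells/mL) received 10 μM compound for 30 min, and aliquots were heated for 3 min over 48°C-58°C, pooled, and extracted at 4°C in PBS with 0.5% NP-40. Soluble protein, the supernatant after 21,000xg for 90 min, was quantified by TMTpro 16plex LC-MS/MS with equalised channel sums.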

Chain of UniProt Q13428 (Q13428 whole entry, looked up): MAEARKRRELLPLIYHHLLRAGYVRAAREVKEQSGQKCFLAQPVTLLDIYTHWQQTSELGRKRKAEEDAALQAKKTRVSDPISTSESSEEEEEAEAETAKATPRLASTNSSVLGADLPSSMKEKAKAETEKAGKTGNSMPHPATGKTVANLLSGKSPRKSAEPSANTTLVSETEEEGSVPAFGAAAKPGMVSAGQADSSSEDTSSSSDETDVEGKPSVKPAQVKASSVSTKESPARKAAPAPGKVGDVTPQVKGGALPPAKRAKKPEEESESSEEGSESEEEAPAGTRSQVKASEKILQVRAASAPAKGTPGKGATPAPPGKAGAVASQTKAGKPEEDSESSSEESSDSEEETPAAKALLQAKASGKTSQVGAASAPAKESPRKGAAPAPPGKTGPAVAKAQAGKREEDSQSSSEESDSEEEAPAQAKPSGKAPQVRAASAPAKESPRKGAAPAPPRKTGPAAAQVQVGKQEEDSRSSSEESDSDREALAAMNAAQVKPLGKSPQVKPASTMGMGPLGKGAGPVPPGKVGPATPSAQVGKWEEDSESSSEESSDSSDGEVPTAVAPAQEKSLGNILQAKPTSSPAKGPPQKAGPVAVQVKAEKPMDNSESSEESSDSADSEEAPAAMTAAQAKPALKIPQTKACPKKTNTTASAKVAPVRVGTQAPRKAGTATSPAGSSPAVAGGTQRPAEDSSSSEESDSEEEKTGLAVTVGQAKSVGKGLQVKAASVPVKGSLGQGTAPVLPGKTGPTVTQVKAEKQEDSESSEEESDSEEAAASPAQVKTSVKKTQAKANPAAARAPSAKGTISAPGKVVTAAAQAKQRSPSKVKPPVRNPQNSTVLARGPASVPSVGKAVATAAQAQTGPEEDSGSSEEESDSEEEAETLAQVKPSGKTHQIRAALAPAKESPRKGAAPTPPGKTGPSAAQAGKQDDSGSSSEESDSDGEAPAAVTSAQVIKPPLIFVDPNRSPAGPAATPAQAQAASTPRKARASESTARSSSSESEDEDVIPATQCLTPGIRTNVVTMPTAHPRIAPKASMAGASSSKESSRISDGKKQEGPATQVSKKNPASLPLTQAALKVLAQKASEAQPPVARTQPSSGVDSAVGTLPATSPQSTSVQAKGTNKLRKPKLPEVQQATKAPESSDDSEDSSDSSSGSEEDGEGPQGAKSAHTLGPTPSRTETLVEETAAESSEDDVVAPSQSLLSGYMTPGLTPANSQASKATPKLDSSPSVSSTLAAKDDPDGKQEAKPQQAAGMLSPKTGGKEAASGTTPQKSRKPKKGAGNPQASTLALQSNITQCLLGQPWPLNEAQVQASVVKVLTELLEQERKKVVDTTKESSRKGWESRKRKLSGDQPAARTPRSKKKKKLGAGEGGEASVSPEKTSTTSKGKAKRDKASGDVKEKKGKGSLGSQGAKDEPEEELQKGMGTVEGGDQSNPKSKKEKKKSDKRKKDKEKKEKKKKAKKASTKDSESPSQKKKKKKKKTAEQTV
Chain of UniProt O95359 (O95359 whole entry, looked up): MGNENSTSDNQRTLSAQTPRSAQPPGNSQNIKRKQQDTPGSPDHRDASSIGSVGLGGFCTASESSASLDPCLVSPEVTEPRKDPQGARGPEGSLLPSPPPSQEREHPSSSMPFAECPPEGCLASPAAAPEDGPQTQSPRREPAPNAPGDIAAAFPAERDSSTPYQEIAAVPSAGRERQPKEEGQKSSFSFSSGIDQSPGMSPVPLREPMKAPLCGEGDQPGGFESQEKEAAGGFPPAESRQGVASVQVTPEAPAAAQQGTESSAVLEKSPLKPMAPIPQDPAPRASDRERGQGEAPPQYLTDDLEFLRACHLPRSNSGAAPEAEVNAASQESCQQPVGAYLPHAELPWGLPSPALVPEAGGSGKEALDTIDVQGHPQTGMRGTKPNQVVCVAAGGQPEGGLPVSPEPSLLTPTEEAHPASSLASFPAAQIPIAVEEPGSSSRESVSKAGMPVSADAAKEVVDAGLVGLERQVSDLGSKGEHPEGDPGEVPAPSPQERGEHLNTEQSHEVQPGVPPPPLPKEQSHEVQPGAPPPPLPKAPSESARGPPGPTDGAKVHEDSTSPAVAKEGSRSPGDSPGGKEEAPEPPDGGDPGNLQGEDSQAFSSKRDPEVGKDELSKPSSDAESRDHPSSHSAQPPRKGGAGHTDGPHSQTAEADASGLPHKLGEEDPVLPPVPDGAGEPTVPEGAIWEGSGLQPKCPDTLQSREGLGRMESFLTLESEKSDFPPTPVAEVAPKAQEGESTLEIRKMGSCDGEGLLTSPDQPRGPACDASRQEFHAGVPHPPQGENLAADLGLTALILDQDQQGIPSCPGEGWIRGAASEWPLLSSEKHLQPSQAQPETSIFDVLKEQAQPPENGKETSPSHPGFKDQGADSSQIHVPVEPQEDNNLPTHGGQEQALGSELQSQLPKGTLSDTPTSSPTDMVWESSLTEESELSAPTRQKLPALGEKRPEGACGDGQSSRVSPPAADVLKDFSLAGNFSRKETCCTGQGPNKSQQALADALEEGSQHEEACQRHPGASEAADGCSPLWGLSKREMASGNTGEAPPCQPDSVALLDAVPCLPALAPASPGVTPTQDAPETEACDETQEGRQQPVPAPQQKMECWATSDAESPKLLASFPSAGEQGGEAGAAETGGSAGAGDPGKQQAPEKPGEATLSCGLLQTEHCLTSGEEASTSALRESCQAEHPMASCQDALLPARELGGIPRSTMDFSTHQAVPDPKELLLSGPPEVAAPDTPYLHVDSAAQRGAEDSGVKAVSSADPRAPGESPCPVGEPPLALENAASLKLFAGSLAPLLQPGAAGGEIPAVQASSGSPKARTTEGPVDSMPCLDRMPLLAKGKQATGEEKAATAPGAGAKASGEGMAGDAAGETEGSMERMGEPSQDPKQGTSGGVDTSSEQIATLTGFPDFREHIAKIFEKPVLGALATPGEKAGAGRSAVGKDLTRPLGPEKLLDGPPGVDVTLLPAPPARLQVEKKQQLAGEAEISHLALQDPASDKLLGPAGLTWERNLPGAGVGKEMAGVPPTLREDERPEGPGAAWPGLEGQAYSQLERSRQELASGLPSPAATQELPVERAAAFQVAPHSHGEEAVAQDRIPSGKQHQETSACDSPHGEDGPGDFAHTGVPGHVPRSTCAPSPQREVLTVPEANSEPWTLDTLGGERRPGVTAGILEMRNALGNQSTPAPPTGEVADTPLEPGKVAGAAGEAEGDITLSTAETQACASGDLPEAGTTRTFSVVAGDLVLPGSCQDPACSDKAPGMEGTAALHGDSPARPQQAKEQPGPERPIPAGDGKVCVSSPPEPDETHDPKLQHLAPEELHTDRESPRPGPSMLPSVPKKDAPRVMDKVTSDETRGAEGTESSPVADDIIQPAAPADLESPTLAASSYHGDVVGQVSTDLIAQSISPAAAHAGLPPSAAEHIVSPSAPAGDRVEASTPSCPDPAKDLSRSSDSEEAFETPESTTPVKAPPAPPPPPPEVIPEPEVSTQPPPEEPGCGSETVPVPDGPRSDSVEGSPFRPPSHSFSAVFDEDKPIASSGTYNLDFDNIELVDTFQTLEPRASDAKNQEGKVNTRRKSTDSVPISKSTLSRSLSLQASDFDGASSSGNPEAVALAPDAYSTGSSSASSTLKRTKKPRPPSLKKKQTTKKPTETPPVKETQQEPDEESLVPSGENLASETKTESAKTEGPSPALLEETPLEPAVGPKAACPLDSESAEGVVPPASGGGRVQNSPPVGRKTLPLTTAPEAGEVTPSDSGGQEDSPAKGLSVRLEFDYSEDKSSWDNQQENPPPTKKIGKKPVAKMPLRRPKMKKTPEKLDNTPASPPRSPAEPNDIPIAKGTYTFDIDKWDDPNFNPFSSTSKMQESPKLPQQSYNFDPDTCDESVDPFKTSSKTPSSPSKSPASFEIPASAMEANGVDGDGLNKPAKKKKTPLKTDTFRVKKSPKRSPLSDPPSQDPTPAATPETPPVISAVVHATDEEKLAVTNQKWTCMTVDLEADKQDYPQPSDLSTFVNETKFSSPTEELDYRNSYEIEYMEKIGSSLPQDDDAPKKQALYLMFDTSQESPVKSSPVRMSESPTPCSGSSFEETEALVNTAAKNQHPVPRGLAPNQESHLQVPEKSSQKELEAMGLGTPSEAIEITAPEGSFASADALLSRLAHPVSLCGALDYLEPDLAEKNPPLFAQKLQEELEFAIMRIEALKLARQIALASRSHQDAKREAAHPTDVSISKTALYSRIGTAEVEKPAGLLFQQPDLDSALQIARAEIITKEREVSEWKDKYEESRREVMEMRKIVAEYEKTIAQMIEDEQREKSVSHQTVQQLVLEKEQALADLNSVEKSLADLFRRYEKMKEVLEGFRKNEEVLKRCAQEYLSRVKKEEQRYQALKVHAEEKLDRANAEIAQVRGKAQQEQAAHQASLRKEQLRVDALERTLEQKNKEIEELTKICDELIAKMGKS
Chain of UniProt O60749 (O60749 whole entry, looked up): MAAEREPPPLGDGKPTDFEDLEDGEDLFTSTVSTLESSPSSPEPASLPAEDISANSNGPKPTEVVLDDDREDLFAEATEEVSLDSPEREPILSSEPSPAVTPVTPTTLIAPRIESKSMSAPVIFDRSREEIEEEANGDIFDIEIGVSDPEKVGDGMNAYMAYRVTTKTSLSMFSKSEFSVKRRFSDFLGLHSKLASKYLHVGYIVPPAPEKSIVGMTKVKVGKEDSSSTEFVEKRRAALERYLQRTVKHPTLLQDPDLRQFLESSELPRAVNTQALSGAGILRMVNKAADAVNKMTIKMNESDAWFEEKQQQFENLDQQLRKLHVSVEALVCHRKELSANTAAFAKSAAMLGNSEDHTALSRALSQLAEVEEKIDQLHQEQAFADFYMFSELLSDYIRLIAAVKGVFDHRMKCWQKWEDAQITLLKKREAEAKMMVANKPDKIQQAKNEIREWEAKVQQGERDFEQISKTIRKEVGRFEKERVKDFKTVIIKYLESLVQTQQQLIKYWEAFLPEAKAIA
Chain of UniProt Q8N5G0 (Q8N5G0 whole entry, looked up): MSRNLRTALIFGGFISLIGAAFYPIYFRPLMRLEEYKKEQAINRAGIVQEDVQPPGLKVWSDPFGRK
Chain of UniProt Q9Y5J6 (Q9Y5J6 whole entry, looked up): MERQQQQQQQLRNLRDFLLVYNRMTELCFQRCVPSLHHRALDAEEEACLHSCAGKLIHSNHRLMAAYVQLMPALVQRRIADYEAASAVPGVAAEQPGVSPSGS

log2 fold change, inactive:
SLC35B1 isoform 2 (UniProt P78383) -0.037
SNX2 isoform 2 (UniProt O60749) -0.234
TCOF1 isoform 3 (UniProt Q13428) -0.152
SNRK (UniProt Q9NRH2) 0.158
SRCAP (UniProt Q6ZRS2) 0.097
TENT5C (UniProt Q5VWP2) 0.049
SMARCB1 (UniProt Q12824) 0.026
TCOF1 isoform 6 (UniProt Q13428) -0.087
SLC35B4 (UniProt Q969S0) -0.119
TIMM10B (UniProt Q9Y5J6) -0.068
SLC35F6 (UniProt Q8N357) -0.001
TM7SF2 (UniProt O76062) -0.142
SMIM20 isoform 2 (UniProt Q8N5G0) 0.093
TMBIM1 (UniProt Q969X1) -0.161
SP2 (UniProt Q02086) 0.012
TACC2 (UniProt O95359) -0.107
TK1 (UniProt K7ERV3) 0.005
SSBP4 (UniProt Q9BWG4) -0.601
TAF6L (UniProt Q9Y6J9) 0.177
